Consider five molecules from PubChem BioAssay.

The source made the active and inactive calls. Unless noted, the rule behind the calls is not given here.

Assay [1] is described as follows: anti-His antibody binders, primary screen, artefact control for SMM control protein annotation, biochemical, small-molecule microarray, 635 nm fluorescence (AID 1128).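 Note: score merges feature fluorescence with signal-to-noise for each printed compound spot.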 As to conditions: anti-His Alexa647 antibody binding, higher = more signal.
The subject of assay [2] is Human papillomavirus type 1a E7 protein (residues 1-88). Put plainly: HPV1a E7 small-molecule binders, primary screen, biochemical, small-molecule microarray, residues 1-88, 635 nm (AID 1129). Conditions: small-molecule microarray binding, fluorescence 635 nm; higher = more signal.
The target in assay [3] is Focal adhesion kinase 1 (Homo sapiens) (UniProt Q05397). Put plainly: small-molecule microarray binders of FAK, primary screen, biochemical, 635/667 nm fluorescence, BSA, DTT (AID 1130).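 Note: composite of spot emission at 667 nm and signal to noise over triplicate slides.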 As to conditions: PTK2 binding, 635 nm fluorescence, higher = more signal.
The test system of assay [4] is Fibrinogen (Alexa647-labelled). The experiment in a line: fibrinogen binders on compound microarrays, profiling panel, artefact control for SMM control-protein annotation, biochemical, small-molecule microarray, 635/667 nm fluorescence (AID 1131).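 Note: z-score merges 667 nm fluorescence with per-spot signal-to-noise over triplicate slides.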 As to conditions: fibrinogen-A647 binding fluorescence, higher = more signal.
The target in assay [5] is Follistatin (Homo sapiens) (UniProt P19883). The experiment in a line: follistatin binders on small-molecule microarrays, primary screen, biochemical, small-molecule microarray, 635/667 nm fluorescence (AID 1132). Conditions: FST binding, 635 nm fluorescence, higher = more signal.
Assay [6] concerns the target Fibroblast growth factor 2 (Homo sapiens) (UniProt P09038). Put plainly: FGF2 binders on small-molecule microarrays, primary screen, biochemical, small-molecule microarray, 635/667 nm fluorescence (AID 1133). As to conditions: small-molecule microarray binding, FGF2, fluorescence 635/667; higher = more signal.
A short description of assay [7]: mitochondrial membrane potential change in A549 cells, profiling panel, cell-based, JC-1 fluorescence, basal, 24 h, 100 nL (AID 1138).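 Note: A549 lung adenocarcinoma cells under basal conditions with no added stimulus; test concentration not given here.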 As to conditions: higher = more signal.
The subject of assay [8] is Lefty1. The experiment in a line: Lefty1 binders on small-molecule microarrays, primary screen, biochemical, small-molecule microarray, 635/667 nm fluorescence (AID 1139). Conditions: small-molecule microarray binding, fluorescence 635/667; higher = more signal.
Assay [9] relates to wheat germ agglutinin (Triticum aestivum), Alexa647-labelled. The experiment in a line: wheat germ agglutinin binders on compound microarrays, profiling panel, artefact control for SMM control-protein annotation, biochemical, small-molecule microarray, 635/667 nm fluorescence (AID 1140).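 Note: score merges 667 nm feature emission with signal to noise over triplicate slides.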 As to conditions: WGA-A647 binding, 635 nm fluorescence, higher = more signal.
For assay [10], the target named is Luciferin 4-monooxygenase (Photinus pyralis) (UniProt P08659). The experiment in a line: firefly luciferase enzyme inhibitors, primary screen, biochemical, luminescence, purified enzyme, 2006 set (AID 1141).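 Note: cell-free assay with purified firefly luciferase at 100 ng per well in PBS; test concentration not given here.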 Conditions: SteadyGlo luminescence, 30 min, higher = more signal, called active from +8 up or from −8 down.
Assay [11] concerns Wnt5a (protein binding on small-molecule microarray). The experiment in a line: Wnt5a binders on small-molecule microarray, primary screen, biophysical, 635/667 nm fluorescence (AID 1142).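 Note: fluorescence read at 667 nm with signal to noise per printed feature.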 Conditions: 635 nm fluorescence, higher = more signal.
Assay [12] can be described thus: cell viability in Huh7 cells, primary screen, cytotoxicity control for HCV replication inhibitor project, CellTiter-Glo luminescence, basal, 48 h (AID 1143).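 Note: Huh7 hepatoma cells carrying a hepatitis C replication reporter with no stimulus; test concentration not given here.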 As to conditions: Huh7 HCV replicon, higher = more signal, called active from +8 up or from −8 down. On the technique in general: In ATP-based viability assays light output follows the ATP content of the culture.

Assay [13] is described as follows: P. aeruginosa biofilm formation inhibitors, primary screen, PAO1 strain, BacTiter-Glo luminescence, LB-PBS (AID 1144). Conditions: 12 h, higher = more signal.
Assay [14] can be described thus: CREB reporter modulators without forskolin, primary screen, cell-based, PC12, CRE-LacZ reporter, unstimulated (AID 1145). As to conditions: no forskolin, luminescence, 4.5 h, higher = more signal, called active from +8 up or from −8 down.
Assay [15] is described as follows: CREB reporter modulators under forskolin, primary screen, cell-based, PC12, CRE-LacZ reporter, forskolin-stimulated (AID 1146).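 Note: PC12 cells with 6xCRE LacZ reporter stimulated by forskolin 10 µM; beta-galactosidase reporter signal reflecting CREB driven transcription.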 As to conditions: luminescence, 4.5 h, higher = more signal, called active from +8 up or from −8 down.
In assay [16] the target is Streptavidin (Streptomyces avidinii) (UniProt P22629). The experiment in a line: streptavidin binders on small-molecule microarray, primary screen, artefact control for SMM compound annotation, biophysical, 635/667 nm fluorescence (AID 1147).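 Note: signal reflects streptavidin binding to arrayed compounds as a control protein.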 As to conditions: streptavidin binding, higher = more signal.
A short description of assay [17]: small-molecule binders of probe aInhba, primary screen, biochemical, small-molecule microarray, 635/667 nm fluorescence (AID 1148).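 Note: score merges 667nm spot fluorescence with signal-to-noise for antibody binding to printed compounds.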 Conditions: higher = more signal.
In assay [18] the target is Torsin-1A (Homo sapiens) (UniProt O14656). The experiment in a line: torsin A binders from cell lysate, primary screen, small-molecule microarray, wild-type, 635/667 nm (AID 1149). Conditions: COS7 hTOR1A-WT lysate, 635 nm fluorescence, higher = more signal.
Assay [19] shares this target. Put plainly: small-molecule binders of mutant TOR1A in lysate, primary screen, cell lysate, small-molecule microarray, COS7 lysate, 635/667 nm fluorescence (AID 1150).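 Note: score pools 667 nm emission and signal to noise measuring lysate protein binding.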 Conditions: COS7 hTOR1A mutant lysate, 635 nm fluorescence, higher = more signal.
Assay [20] relates to Sonic hedgehog protein (Shh). Put plainly: small-molecule binders of Shh protein, primary screen, biochemical, small-molecule microarray, 635/667 nm fluorescence (AID 1151).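 Note: Shh protein binding to compounds spotted on small-molecule microarray slides; score combines spot fluorescence intensity with signal-to-noise across triplicate slides.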 As to conditions: small-molecule microarray binding, 635 nm fluorescence; higher = more signal.

Chain of Torsin-1A (Homo sapiens) (O14656 whole entry, looked up): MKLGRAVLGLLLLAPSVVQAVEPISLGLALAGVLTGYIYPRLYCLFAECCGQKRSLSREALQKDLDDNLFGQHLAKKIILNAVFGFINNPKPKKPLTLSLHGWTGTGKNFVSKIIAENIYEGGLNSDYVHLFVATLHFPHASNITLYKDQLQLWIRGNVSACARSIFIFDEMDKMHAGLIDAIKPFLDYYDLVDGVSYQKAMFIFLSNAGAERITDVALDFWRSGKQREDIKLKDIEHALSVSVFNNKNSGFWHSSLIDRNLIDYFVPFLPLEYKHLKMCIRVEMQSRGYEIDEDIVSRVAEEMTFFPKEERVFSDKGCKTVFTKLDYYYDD
Chain of Luciferin 4-monooxygenase (Photinus pyralis) (P08659 whole entry, looked up): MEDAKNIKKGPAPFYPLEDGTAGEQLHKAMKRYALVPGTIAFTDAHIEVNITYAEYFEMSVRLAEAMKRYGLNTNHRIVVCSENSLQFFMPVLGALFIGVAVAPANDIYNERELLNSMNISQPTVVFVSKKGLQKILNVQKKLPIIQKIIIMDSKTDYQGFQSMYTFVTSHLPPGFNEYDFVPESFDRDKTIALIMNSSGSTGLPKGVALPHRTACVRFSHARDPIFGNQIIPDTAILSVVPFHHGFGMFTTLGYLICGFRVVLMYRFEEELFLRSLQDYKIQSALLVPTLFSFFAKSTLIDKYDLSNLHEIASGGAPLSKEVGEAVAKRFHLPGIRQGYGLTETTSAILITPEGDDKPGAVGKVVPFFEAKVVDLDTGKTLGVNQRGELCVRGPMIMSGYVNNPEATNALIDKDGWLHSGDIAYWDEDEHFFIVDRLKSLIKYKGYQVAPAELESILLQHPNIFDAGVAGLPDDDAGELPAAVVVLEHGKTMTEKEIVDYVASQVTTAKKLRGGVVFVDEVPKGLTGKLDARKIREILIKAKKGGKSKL
Chain of Streptavidin (Streptomyces avidinii) (P22629 whole entry, looked up): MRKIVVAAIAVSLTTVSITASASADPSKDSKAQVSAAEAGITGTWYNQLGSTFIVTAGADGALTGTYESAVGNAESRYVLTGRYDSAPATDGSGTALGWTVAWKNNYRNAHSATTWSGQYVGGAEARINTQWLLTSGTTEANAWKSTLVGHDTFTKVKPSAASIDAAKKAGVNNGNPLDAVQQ
Chain of Fibroblast growth factor 2 (Homo sapiens) (P09038 whole entry, looked up): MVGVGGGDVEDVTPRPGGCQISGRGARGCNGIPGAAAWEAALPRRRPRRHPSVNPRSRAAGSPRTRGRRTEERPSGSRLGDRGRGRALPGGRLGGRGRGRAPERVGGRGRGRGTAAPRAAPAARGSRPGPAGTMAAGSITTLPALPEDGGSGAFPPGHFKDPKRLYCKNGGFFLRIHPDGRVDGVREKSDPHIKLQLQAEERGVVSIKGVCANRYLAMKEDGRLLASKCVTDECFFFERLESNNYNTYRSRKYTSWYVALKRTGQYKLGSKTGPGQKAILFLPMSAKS
Chain of Focal adhesion kinase 1 (Homo sapiens) (Q05397 whole entry, looked up): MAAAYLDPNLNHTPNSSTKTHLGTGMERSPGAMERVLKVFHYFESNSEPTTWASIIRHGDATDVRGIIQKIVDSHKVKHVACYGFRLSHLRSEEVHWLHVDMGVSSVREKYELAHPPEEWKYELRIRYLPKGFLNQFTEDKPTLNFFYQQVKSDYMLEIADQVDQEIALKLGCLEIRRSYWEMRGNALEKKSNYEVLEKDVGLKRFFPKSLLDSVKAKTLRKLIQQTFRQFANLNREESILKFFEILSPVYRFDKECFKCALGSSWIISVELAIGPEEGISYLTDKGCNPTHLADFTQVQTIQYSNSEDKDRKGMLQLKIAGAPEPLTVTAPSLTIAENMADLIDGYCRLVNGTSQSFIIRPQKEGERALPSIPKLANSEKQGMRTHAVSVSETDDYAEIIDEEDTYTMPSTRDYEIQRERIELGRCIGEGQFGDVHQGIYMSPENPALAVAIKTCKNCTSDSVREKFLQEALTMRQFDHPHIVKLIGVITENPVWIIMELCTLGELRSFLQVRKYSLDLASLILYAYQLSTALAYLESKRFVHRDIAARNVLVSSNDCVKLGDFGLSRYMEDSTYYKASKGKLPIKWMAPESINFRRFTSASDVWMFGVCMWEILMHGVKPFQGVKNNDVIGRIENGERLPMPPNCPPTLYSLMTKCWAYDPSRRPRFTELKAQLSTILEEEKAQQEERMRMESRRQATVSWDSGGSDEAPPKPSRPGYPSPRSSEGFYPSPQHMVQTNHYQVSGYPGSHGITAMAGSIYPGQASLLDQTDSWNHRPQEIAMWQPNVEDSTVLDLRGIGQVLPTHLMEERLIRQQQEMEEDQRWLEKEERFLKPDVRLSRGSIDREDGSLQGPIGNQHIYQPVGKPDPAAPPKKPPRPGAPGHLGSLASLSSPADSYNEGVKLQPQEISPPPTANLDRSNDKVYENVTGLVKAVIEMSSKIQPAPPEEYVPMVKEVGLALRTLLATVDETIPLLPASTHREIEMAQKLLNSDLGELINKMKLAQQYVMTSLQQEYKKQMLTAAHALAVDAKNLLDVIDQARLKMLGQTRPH
Chain of Follistatin (Homo sapiens) (P19883 whole entry, looked up): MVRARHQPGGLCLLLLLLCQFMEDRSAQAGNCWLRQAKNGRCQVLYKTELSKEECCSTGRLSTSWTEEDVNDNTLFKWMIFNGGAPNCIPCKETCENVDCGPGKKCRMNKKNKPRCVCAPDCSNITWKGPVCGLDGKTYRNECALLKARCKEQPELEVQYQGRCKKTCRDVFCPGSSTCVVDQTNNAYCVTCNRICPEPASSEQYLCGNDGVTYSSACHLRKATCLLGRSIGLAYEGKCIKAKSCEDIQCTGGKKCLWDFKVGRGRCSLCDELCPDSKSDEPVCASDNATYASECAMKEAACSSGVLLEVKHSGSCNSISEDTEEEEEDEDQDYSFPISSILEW

Regarding `COCCOC(=O)N1C(=O)[C@@]2(c3cc(C#CC4(O)CCCCCC4)ccc31)[C@H](C(=O)Nc1nc3ccccc3s1)[C@H]1C(=O)O[C@H](c3ccccc3)[C@H](c3ccccc3)N1[C@@H]2c1ccccc1OCCO`, the composite z-score in assay [1] came to 2.46; in assay [2], 1.2; in assay [3] it was 0.823; in assay [4] it was 0.981; in assay [5], 1.01; in assay [6], 1.37. Moreover, the composite z-score was 0.581 in assay [8]; 1.08 in assay [9]; 0.82 in assay [11]; 0.845 in assay [16]; -0.0762 in [17]; 0.61 in assay [18]. The composite z-score in assay [19] worked out at 0.144; in assay [20], 0.976. For the same molecule, the z-score is -1.13 in assay [7]; -3.04 (inactive) in assay [10]; -2.5 (inactive) in assay [12]; 0.451 (inactive) in assay [13]; 0.212 (inactive) in assay [14]; -0.192 (inactive) in [15].

Take `O=C1C2C=CC(C(O)COCc3ccccc3)N(Nc3ccc([N+](=O)[O-])cc3)C2C(=O)N1c1ccccc1` (stereo not given): the composite z-score turned out to be 1.55 in [1]; 1.25 in assay [2]; 1.19 in assay [3]; 0.983 in assay [4]; 1.13 in assay [5]; 0.119 in assay [6]. The composite z-score was determined as 0.638 in [8]; 0.955 in assay [9]; 0.43 in assay [11]; 0.464 in [16]; 0.0743 in assay [17]; 0.272 in assay [18]. The figures for the composite z-score in assay [19] and in assay [20] were 0.165 and 0.57, respectively. Also, the z-score was -0.738 in assay [7]; 1.54 (inactive) in [10]; -3 (inactive) in assay [12]; -1.83 (inactive) in assay [13]; -0.275 (inactive) in assay [14]; 0.788 (inactive) in [15].

Turning to `CC(C)(C)OC(=O)CC[C@]1(C(=O)NCCN2CCOCC2)COC(c2ccc(OCCCO)cc2)=N1`, the composite z-score came to 1.34 in assay [1]; 1.19 in assay [2]; 0.436 in assay [3]; 0.46 in assay [4]; 1.32 in assay [5]; 1.78 in assay [6]. Besides, the composite z-score in assay [8] was determined as 0.78; in assay [9], 0.253; in assay [11] it was 0.681; in assay [16] it was 0.344; in assay [17] it was 0.0227; in [18], 0.717. The figures for the composite z-score in assay [19] and in assay [20] were 1.37 and 0.998, respectively. Besides, the z-score was -0.13 in assay [7]; 0.965 (inactive) in [10]; -0.102 (inactive) in assay [12]; -0.192 (inactive) in [13]; 0.157 (inactive) in assay [14]; -0.168 (inactive) in [15].

With `COc1ccc(NN2C(C(O)c3ccc(N(C)C)cc3)C=CC3C(=O)N(C4CCCCC4)C(=O)C32)cc1` (stereo not given), the composite z-score in assay [1] is 1.64; in assay [2], 1.22; in [3], 0.465; in [4] it was 0.941; in assay [5] it was 0.731; in [6] it was -0.24. Moreover, the composite z-score in assay [8] turned out to be 0.27; in assay [9] it was 0.667; in [11], 0.66; in assay [16], 1.46; in [17] it was 0.346; in [18], 0.0944. Besides, the composite z-score in assay [19] turned out to be 1.11; in assay [20], 0.0202. In addition, the z-score is -0.165 in assay [7]; 0.557 (inactive) in assay [10]; -0.759 (inactive) in assay [12]; -0.805 (inactive) in assay [13]; -0.583 (inactive) in [14]; -0.249 (inactive) in [15].

For `O=C1NC(=O)C2C1C=CC(C(O)C=Cc1ccc([N+](=O)[O-])cc1)N2Nc1ccc(Cl)cc1Cl` (stereo not given), the composite z-score in [1] was 1.72; in assay [2], 1.11; in assay [3], 0.0716; in assay [4] it was 0.646; in assay [5], 1.04; in assay [6] it was -0.18. Further, the composite z-score in [8] was -0.443; in assay [9], 0.957; in assay [11], 0.28; in assay [16] it was 1.14; in assay [17], 0.317; in [18], 0.339. Further, the composite z-score was 0.417 in assay [19] and -0.08 in [20]. Further, the z-score is 0.408 in assay [7]; -3.39 (inactive) in assay [10]; 0.099 (inactive) in assay [12]; -0.402 (inactive) in assay [13]; 0.253 (inactive) in assay [14]; 0.342 (inactive) in assay [15].
